# Results reported in paper PMC7862700, “An all-to-all approach to the identification of sequence-specific readers for epigenetic DNA modifications on cytosine”.
# How the values were obtained:
# Assay in all cases: DAPPL (digital affinity profiling via proximity ligation, sequencing); 10 mM Tris-HCl pH 7.5, 50 mM NaCl, 1 mM DTT, 4% glycerol, room temperature, 30 min; GST-TFs on glutathione beads, 16-mer random dsDNA library, 0.1% formaldehyde crosslink after washing; high values mean tight binding
# Details in all cases: protein: recombinant; tags: N-terminal GST; dsDNA, one strand shown
# FLI1 = target: T1, FLI1 (Homo sapiens, UniProt Q01543 1-452)
# T1 sequence: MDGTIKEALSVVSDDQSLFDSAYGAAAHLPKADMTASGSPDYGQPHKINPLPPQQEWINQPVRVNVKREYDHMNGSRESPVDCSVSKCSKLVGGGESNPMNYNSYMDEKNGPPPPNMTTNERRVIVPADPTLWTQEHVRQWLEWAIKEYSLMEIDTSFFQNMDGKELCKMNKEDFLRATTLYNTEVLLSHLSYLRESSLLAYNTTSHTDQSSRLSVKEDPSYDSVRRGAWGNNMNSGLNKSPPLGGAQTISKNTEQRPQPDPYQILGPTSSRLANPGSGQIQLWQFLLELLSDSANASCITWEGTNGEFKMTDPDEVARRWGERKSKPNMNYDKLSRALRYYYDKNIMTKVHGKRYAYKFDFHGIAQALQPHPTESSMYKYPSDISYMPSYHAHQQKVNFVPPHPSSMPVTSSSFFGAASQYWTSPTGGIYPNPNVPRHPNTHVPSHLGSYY
# Method in brief: (§1)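 Sequencing on an Illumina NextSeq500 followed washing, crosslinking with 0.1% formaldehyde, proximity ligation (BsaI/T4 ligase, 1 h, 37 °C) and PCR amplification of pools that had been incubated for 30 min at room temperature with 200 nmole of a random double-stranded 16-mer DNA library in Tris/NaCl/DTT/glycerol buffer. Each pool held DNA-barcoded human transcription factors, expressed in yeast as GST fusions and captured on glutathione beads, plus a tag-only sample. Binding signal is a hexamer's read frequency for a factor divided by its frequency in the tag-only sample.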
# ELK1 = target: T2, ELK1 (Homo sapiens, UniProt P19419 1-428)
# T2 sequence: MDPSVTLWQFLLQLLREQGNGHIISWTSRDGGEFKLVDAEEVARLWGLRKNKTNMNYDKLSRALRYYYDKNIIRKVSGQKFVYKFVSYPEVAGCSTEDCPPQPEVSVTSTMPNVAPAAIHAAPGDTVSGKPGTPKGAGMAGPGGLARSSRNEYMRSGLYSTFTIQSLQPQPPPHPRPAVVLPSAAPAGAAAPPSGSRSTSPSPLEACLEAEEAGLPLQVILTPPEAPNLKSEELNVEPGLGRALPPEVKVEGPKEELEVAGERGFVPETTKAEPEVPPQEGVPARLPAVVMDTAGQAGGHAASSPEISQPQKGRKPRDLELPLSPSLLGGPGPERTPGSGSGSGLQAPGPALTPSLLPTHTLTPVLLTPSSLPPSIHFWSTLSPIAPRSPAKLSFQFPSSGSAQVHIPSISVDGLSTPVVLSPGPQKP
# Method in brief: as §1
# GABPA = target: T3, GABPA (Homo sapiens, UniProt Q06546 1-454)
# T3 sequence: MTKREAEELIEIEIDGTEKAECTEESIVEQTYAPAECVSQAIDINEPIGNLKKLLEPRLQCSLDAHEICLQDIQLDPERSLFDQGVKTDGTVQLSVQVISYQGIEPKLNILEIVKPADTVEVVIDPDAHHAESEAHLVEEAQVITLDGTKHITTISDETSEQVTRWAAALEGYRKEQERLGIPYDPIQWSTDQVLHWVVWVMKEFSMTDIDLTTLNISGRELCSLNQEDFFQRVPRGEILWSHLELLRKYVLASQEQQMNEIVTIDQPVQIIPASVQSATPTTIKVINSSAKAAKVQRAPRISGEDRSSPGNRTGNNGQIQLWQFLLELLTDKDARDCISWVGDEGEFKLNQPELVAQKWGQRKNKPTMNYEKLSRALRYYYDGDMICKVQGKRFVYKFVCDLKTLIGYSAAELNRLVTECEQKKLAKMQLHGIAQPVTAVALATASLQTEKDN
# Method in brief: as §1
# ERG = target: T4, ERG (Homo sapiens, UniProt P11308 1-479)
# T4 sequence: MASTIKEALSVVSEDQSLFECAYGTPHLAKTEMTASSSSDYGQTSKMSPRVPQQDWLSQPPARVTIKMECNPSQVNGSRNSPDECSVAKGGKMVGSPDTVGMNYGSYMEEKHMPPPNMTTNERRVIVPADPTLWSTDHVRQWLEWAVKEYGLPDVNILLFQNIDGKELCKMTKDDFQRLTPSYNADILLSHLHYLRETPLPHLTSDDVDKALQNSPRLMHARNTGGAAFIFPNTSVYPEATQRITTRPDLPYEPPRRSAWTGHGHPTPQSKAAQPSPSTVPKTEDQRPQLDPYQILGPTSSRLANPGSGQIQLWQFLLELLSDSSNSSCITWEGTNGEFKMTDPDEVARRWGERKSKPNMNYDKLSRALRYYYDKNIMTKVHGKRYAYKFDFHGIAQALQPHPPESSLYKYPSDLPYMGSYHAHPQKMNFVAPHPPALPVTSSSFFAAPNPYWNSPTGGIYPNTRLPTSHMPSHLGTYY
# Method in brief: as §1
# ELF1 = ELF1 (Homo sapiens, UniProt P32519 1-619)
# Method in brief: as §1
# EHF = target: T5, EHF (Homo sapiens, UniProt Q9NZC4 1-300)
# T5 sequence: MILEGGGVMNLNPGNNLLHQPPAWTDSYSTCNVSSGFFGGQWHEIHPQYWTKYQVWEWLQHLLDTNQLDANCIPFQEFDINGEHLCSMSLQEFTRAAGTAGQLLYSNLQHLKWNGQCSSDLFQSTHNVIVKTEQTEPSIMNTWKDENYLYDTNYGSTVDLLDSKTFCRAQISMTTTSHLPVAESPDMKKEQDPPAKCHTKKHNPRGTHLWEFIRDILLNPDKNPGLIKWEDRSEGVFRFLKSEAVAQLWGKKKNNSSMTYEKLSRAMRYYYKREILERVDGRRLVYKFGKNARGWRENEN
# Method in brief: as §1
# SPI1 = SPI1 (Homo sapiens, UniProt P17947 1-270)
# Method in brief: as §1
# SPIB = SPIB (Homo sapiens, UniProt Q01892 1-262)
# Method in brief: as §1
# ELK3 = target: T6, ELK3 (Homo sapiens, UniProt P41970 1-407)
# T6 sequence: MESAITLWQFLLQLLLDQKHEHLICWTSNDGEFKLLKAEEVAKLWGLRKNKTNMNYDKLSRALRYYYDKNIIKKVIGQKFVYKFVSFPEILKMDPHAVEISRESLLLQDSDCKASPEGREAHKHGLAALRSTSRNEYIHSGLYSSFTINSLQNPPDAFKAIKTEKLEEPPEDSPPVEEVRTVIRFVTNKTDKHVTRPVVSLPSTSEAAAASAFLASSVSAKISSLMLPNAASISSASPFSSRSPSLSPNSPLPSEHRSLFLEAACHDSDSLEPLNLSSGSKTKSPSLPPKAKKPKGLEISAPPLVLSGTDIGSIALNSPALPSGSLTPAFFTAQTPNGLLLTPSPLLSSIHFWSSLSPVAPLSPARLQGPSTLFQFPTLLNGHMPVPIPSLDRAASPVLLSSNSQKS
# Method in brief: as §1
# ELF1, sequence (P32519 whole entry): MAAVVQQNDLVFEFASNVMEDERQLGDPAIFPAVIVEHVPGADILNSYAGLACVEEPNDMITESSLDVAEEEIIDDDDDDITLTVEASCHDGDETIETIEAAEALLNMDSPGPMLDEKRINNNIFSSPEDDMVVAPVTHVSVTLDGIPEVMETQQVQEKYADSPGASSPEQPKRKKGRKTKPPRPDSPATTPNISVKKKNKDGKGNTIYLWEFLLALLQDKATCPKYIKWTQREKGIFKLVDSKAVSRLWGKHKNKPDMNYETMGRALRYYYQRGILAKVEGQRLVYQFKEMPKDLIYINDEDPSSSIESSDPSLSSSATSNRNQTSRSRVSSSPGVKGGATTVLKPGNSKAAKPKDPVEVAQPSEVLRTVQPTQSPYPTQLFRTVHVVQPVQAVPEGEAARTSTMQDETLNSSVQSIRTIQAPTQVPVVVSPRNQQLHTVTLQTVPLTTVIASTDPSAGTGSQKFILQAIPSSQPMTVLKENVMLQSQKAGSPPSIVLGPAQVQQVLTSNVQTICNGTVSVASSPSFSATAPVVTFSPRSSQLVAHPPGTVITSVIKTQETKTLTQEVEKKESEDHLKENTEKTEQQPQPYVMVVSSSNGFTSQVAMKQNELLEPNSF
# SPIB, sequence (Q01892 whole entry): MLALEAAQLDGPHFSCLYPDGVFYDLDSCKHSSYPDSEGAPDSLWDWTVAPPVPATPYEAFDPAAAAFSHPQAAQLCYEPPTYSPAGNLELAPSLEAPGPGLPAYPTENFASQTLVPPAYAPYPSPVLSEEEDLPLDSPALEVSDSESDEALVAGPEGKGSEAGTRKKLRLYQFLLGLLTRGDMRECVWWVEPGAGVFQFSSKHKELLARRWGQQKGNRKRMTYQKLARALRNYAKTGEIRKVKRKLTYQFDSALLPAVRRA
Sequence,binding signal (FLI1),binding signal (ELK1),binding signal (GABPA),binding signal (ERG),binding signal (ELF1),binding signal (EHF),binding signal (SPI1),binding signal (SPIB),binding signal (ELK3)
CCAACG,"1.12 fold enrichment (6-mer frequency, TF over GST control)","1.15 fold enrichment (6-mer frequency, TF over GST control)","1.09 fold enrichment (6-mer frequency, TF over GST control)","1.17 fold enrichment (6-mer frequency, TF over GST control)","1.2 fold enrichment (6-mer frequency, TF over GST control)","1.11 fold enrichment (6-mer frequency, TF over GST control)","1.15 fold enrichment (6-mer frequency, TF over GST control)","1.07 fold enrichment (6-mer frequency, TF over GST control)","1 fold enrichment (6-mer frequency, TF over GST control)"
AGTATC,"1.09 fold enrichment (6-mer frequency, TF over GST control)","1.13 fold enrichment (6-mer frequency, TF over GST control)","1.11 fold enrichment (6-mer frequency, TF over GST control)","1.08 fold enrichment (6-mer frequency, TF over GST control)","1.13 fold enrichment (6-mer frequency, TF over GST control)","1.19 fold enrichment (6-mer frequency, TF over GST control)","1.13 fold enrichment (6-mer frequency, TF over GST control)","1.2 fold enrichment (6-mer frequency, TF over GST control)","1.17 fold enrichment (6-mer frequency, TF over GST control)"
GTACTA,"1.16 fold enrichment (6-mer frequency, TF over GST control)","1.06 fold enrichment (6-mer frequency, TF over GST control)","1.12 fold enrichment (6-mer frequency, TF over GST control)","1.07 fold enrichment (6-mer frequency, TF over GST control)","1.19 fold enrichment (6-mer frequency, TF over GST control)","1.14 fold enrichment (6-mer frequency, TF over GST control)","1.02 fold enrichment (6-mer frequency, TF over GST control)","1.1 fold enrichment (6-mer frequency, TF over GST control)","1.02 fold enrichment (6-mer frequency, TF over GST control)"
TGGACA,"1.06 fold enrichment (6-mer frequency, TF over GST control)","1.07 fold enrichment (6-mer frequency, TF over GST control)","1.11 fold enrichment (6-mer frequency, TF over GST control)","1.05 fold enrichment (6-mer frequency, TF over GST control)","1.15 fold enrichment (6-mer frequency, TF over GST control)","1.05 fold enrichment (6-mer frequency, TF over GST control)","1.03 fold enrichment (6-mer frequency, TF over GST control)","1.08 fold enrichment (6-mer frequency, TF over GST control)","1.07 fold enrichment (6-mer frequency, TF over GST control)"
ATGGAC,"1.21 fold enrichment (6-mer frequency, TF over GST control)","1.22 fold enrichment (6-mer frequency, TF over GST control)","1.21 fold enrichment (6-mer frequency, TF over GST control)","1.16 fold enrichment (6-mer frequency, TF over GST control)","1.26 fold enrichment (6-mer frequency, TF over GST control)","1.21 fold enrichment (6-mer frequency, TF over GST control)","1.25 fold enrichment (6-mer frequency, TF over GST control)","1.38 fold enrichment (6-mer frequency, TF over GST control)","1.19 fold enrichment (6-mer frequency, TF over GST control)"
ATATGA,"1.11 fold enrichment (6-mer frequency, TF over GST control)","1.07 fold enrichment (6-mer frequency, TF over GST control)","1.1 fold enrichment (6-mer frequency, TF over GST control)","1.14 fold enrichment (6-mer frequency, TF over GST control)","1.06 fold enrichment (6-mer frequency, TF over GST control)","1.07 fold enrichment (6-mer frequency, TF over GST control)","1.1 fold enrichment (6-mer frequency, TF over GST control)","1.1 fold enrichment (6-mer frequency, TF over GST control)","1.18 fold enrichment (6-mer frequency, TF over GST control)"
CGCACT,"1.12 fold enrichment (6-mer frequency, TF over GST control)","1.33 fold enrichment (6-mer frequency, TF over GST control)","1.28 fold enrichment (6-mer frequency, TF over GST control)","1.21 fold enrichment (6-mer frequency, TF over GST control)","1.22 fold enrichment (6-mer frequency, TF over GST control)","1.29 fold enrichment (6-mer frequency, TF over GST control)","1.41 fold enrichment (6-mer frequency, TF over GST control)","1.27 fold enrichment (6-mer frequency, TF over GST control)","1.24 fold enrichment (6-mer frequency, TF over GST control)"
GAACAT,"1.01 fold enrichment (6-mer frequency, TF over GST control)","1.02 fold enrichment (6-mer frequency, TF over GST control)","1.09 fold enrichment (6-mer frequency, TF over GST control)","1.03 fold enrichment (6-mer frequency, TF over GST control)","1.02 fold enrichment (6-mer frequency, TF over GST control)","1.05 fold enrichment (6-mer frequency, TF over GST control)","1.04 fold enrichment (6-mer frequency, TF over GST control)","1.01 fold enrichment (6-mer frequency, TF over GST control)","1.16 fold enrichment (6-mer frequency, TF over GST control)"
